# Records with an inconclusive call do not appear. Activity calls are given as the source filed them. The calls were made as follows: active = hit-call score of the fitted dose curve at least 0.9, where 1 is the maximum; inconclusive = response in the unintended direction; inactive = score below 0.9.
# Assays:
# [1] = target: human Orphanin, Opioid Related Nociceptin Receptor 1 (ORL1), OPRL1 (gene 4987) (UniProt P41146); experiment: NVS_GPCR_hORL1: NovaScreen (NVS) G Protein-Coupled Receptor Assay for human Orphanin, Opioid Related Nociceptin Receptor 1 (ORL1) (AID 2283283)
# human Orphanin, Opioid Related Nociceptin Receptor 1 (ORL1), OPRL1 (gene 4987), sequence (P41146 whole entry, looked up): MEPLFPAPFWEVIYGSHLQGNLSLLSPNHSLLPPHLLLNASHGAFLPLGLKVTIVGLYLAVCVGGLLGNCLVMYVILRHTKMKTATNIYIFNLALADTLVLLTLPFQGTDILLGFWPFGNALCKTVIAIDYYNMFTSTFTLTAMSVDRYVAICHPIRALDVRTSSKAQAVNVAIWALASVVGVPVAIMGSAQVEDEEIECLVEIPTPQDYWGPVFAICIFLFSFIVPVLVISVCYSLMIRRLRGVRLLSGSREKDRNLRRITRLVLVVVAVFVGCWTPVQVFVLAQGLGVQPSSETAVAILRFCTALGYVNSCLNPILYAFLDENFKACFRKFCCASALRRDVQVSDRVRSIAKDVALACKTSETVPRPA
# Summary of the method: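 Cell-free binding using HEK293-derived receptor protein: radioligand displacement measured by filter scintillation 1 hour after dosing. Primary testing at 25 uM in duplicate, followed by singleton concentration series up to 50 uM; DMSO served as negative control.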
# [2] = target: guinea pig Serotonin, 5-Hydroxytryptamine Receptor 4 (5HT4), HTR4 (gene 100135548) (UniProt O70528); experiment: NVS_GPCR_g5HT4: NovaScreen (NVS) G Protein-Coupled Receptor Assay for guinea pig Serotonin, 5-Hydroxytryptamine Receptor 4 (5HT4) (AID 2283294)
# guinea pig Serotonin, 5-Hydroxytryptamine Receptor 4 (5HT4), HTR4 (gene 100135548), sequence (O70528 whole entry, looked up): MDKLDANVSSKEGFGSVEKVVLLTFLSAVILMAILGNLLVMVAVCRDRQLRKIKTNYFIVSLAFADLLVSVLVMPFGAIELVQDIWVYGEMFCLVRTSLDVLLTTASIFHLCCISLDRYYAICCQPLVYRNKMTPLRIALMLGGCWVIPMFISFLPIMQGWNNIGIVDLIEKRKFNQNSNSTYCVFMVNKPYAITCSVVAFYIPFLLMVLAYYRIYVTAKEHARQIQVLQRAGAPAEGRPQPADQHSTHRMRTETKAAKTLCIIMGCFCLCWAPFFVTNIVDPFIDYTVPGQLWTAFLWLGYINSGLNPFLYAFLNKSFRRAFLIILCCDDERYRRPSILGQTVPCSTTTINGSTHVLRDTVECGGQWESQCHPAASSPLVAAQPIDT
# Summary of the method: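 Compounds first screened in duplicate at 25 uM, actives followed up in concentration series. Binding measured as displacement of specific radioligand from guinea pig striatal membranes, 1 h, filter-based scintillation read-out versus DMSO baseline.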
# [3] = target: rat Histamine Receptor (H3), Hrh3 (gene 85268) (UniProt Q9QYN8); experiment: NVS_GPCR_rH3: NovaScreen (NVS) G Protein-Coupled Receptor Assay for rat Histamine Receptor (H3) (AID 2283303)
# rat Histamine Receptor (H3), Hrh3 (gene 85268), sequence (Q9QYN8 whole entry, looked up): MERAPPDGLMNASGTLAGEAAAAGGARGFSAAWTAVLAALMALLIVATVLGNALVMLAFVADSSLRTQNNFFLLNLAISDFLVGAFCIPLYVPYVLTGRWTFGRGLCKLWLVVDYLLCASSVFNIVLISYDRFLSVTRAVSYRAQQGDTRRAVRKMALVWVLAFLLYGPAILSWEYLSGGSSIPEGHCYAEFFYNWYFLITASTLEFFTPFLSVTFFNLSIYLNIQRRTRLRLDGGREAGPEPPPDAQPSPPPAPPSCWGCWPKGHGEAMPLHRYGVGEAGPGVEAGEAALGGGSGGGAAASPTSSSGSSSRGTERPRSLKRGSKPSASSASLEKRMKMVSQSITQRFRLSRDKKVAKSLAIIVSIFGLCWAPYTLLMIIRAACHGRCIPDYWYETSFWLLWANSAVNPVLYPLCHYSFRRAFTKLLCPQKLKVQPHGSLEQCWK
# Summary of the method: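 Filter-binding radioligand competition on rat forebrain membranes, 1 h incubation; compounds screened at 25 µM in duplicate and followed in concentration series to 50 µM, loss of bound signal vs DMSO.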
# [4] = target: Metabotropic glutamate receptor 1 (Rattus norvegicus) (UniProt P23385); experiment: NVS_GPCR_rmMGluR1: NovaScreen (NVS) G Protein-Coupled Receptor Assay for rat Glutamate Metabotropic Receptor 1 (MGluR1) (AID 2283305)
# Metabotropic glutamate receptor 1 (Rattus norvegicus), sequence (P23385 whole entry, looked up): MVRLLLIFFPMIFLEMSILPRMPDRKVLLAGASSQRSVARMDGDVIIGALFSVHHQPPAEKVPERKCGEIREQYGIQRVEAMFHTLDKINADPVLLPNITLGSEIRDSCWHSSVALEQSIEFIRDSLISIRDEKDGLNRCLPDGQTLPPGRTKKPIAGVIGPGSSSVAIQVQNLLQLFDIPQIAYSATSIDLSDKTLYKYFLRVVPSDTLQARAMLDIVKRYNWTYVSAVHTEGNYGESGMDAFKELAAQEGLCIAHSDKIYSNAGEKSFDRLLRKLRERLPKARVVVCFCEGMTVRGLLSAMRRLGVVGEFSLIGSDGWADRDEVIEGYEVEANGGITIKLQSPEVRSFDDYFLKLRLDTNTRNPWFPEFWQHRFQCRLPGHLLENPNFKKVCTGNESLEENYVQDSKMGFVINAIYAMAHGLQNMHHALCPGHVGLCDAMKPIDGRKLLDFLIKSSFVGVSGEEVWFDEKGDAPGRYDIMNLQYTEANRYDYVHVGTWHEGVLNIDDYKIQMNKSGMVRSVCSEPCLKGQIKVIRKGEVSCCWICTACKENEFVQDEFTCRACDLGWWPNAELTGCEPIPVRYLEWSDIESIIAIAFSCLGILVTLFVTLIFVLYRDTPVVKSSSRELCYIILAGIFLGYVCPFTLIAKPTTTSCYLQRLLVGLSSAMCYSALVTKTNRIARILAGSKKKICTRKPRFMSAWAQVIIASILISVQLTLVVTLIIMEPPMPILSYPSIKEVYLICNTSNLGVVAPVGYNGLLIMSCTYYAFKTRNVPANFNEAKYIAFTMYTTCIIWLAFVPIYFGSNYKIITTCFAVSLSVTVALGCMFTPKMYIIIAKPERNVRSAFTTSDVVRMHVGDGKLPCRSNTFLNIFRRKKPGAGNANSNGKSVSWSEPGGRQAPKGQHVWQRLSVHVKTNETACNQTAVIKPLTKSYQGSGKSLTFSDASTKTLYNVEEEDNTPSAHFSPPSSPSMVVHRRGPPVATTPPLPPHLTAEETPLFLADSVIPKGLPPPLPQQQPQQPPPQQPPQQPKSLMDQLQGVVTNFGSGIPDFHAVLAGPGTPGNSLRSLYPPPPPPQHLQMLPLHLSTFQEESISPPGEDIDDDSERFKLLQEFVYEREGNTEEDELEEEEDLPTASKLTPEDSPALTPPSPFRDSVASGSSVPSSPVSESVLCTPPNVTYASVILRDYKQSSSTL
# Summary of the method: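 Binding to native receptor from rat cerebellum extract, measured as displacement of a radioligand (scintillation counting, filter separation) after 1 hour. Compounds tested at 25 uM in duplicate, then titrated to a 50 uM maximum.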
# [5] = target: human Vasopressin 1A Receptor (V1A), AVPR1A (gene 552) (UniProt P37288); experiment: NVS_GPCR_hV1A: NovaScreen (NVS) G Protein-Coupled Receptor Assay for human Vasopressin 1A Receptor (V1A) (AID 2283284)
# Summary of the method: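 Single-concentration duplicate screen at 25 uM, with concentration-response follow-up (top 50 uM) for actives. The assay measured displacement of a radioligand from human platelet-derived receptor after 1.5 h, detected by filtration and scintillation counting.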
# [6] = target: rat Serotonin, 5-Hydroxytryptamine Receptor 1 (5HT1), Non-Selective Binding, Htr1a (gene 24473) (UniProt P19327); experiment: NVS_GPCR_r5HT1_NonSelective: NovaScreen (NVS) G Protein-Coupled Receptor Assay for rat Serotonin, 5-Hydroxytryptamine Receptor 1 (5HT1), Non-Selective Binding (AID 2283286)
# rat Serotonin, 5-Hydroxytryptamine Receptor 1 (5HT1), Non-Selective Binding, Htr1a (gene 24473), sequence (P19327 whole entry, looked up): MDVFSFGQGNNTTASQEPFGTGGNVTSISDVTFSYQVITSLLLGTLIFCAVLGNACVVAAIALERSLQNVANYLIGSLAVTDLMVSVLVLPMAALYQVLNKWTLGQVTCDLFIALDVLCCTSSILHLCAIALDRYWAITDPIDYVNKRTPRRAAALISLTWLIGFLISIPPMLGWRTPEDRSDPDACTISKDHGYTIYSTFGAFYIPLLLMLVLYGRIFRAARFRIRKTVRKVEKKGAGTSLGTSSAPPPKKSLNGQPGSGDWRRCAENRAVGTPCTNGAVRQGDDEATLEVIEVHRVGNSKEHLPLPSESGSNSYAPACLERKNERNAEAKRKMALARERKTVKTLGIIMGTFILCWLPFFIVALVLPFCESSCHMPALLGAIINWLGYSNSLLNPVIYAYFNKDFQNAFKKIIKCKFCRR
# Summary of the method: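 Binding of a radioligand to rat cortex membranes is read by filtration and scintillation counting after 1 h. Compounds were screened at 25 uM in duplicate. Actives were then titrated to a top of 50 uM. DMSO is the baseline.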
# [7] = target: rat Serotonin, 5-Hydroxytryptamine Receptor (5HT), Non-Selective Binding, Htr1a (gene 24473) (UniProt P19327); experiment: NVS_GPCR_r5HT_NonSelective: NovaScreen (NVS) G Protein-Coupled Receptor Assay for rat Serotonin, 5-Hydroxytryptamine Receptor (5HT), Non-Selective Binding (AID 2283295)
# rat Serotonin, 5-Hydroxytryptamine Receptor (5HT), Non-Selective Binding, Htr1a (gene 24473), sequence (P19327 whole entry, looked up): as above
# Summary of the method: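 Rat cortex membrane preparation incubated 1 h with radioligand and test chemical; bound radioactivity counted after filtration. Screening began in duplicate at 25 uM with concentration-series follow-up; fitting relative to DMSO.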
# [8] = target: rat Gamma-Aminobutyric Acid Type B Receptor (GABBR), Gabbr1 (gene 81657) (UniProt Q9Z0U4); experiment: NVS_GPCR_rGABBR: NovaScreen (NVS) G Protein-Coupled Receptor Assay for rat Gamma-Aminobutyric Acid Type B Receptor (GABBR) (AID 2283301)
# rat Gamma-Aminobutyric Acid Type B Receptor (GABBR), Gabbr1 (gene 81657), sequence (Q9Z0U4 whole entry, looked up): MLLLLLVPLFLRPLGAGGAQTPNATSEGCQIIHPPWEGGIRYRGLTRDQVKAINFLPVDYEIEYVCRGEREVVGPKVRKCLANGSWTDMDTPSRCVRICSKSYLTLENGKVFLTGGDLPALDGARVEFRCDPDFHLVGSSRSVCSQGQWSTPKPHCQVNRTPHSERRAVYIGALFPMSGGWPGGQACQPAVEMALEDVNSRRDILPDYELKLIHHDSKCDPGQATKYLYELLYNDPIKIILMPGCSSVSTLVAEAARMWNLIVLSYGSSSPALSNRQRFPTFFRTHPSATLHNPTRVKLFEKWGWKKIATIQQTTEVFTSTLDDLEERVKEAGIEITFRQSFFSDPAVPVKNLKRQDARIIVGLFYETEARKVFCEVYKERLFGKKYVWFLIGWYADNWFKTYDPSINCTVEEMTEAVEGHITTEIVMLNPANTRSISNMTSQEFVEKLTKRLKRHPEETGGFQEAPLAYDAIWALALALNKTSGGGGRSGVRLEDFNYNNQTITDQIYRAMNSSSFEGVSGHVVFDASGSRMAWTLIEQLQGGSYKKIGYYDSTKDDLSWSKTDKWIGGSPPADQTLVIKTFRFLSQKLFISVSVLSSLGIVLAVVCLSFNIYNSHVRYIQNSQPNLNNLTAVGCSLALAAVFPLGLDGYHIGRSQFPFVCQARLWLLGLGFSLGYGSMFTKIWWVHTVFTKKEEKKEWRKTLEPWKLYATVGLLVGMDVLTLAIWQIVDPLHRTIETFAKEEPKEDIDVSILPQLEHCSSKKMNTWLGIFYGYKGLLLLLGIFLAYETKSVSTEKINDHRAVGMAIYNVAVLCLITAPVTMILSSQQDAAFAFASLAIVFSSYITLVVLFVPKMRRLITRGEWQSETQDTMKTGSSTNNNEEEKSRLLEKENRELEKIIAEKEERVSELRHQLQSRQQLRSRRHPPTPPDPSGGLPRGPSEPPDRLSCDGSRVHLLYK
# Summary of the method: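 Rat cortical membrane preparation, competitive radioligand binding for 1 h with filtration and scintillation readout. Actives from duplicate single-point 25 uM screening proceeded to concentration series with 50 uM top concentration.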
# [9] = test system: rabbit Platelet Activating Factor Receptor (PAF), gene 100354046; experiment: NVS_GPCR_rabPAF: NovaScreen (NVS) G Protein-Coupled Receptor Assay for rabbit Platelet Activating Factor Receptor (PAF) (AID 2283287)
# Summary of the method: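 Rabbit platelet membrane preparation; radioligand displacement read by filter-based scintillation counting 1 h after dosing, loss of signal versus DMSO. Primary screen in duplicate at 25 uM, actives followed up in concentration series.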
# [10] = target: guinea pig Bradykinin Receptor B2 (BK2), BDKRB2 (gene 100135486) (UniProt O70526); experiment: NVS_GPCR_gBK2: NovaScreen (NVS) G Protein-Coupled Receptor Assay for guinea pig Bradykinin Receptor B2 (BK2) (AID 2283292)
# Summary of the method: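 Guinea pig ileum membrane preparation incubated 1 h with radioligand and test chemical; bound counts measured after filtration. Primary duplicate screening at 25 uM, then singleton concentration series with a 50 uM top dose; DMSO as baseline.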
# [11] = test system: 5-hydroxytryptamine receptor 2C (pig); experiment: NVS_GPCR_p5HT2C: NovaScreen (NVS) G Protein-Coupled Receptor Assay for pig Serotonin, 5-Hydroxytryptamine Receptor 2C (5HT2C) (AID 2283288)
# Summary of the method: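 Radioligand displacement on membranes from pig choroid plexus, detected by filter scintillation counting after 1 h. Tested first at a single 25 uM in duplicate, then in concentration-response for actives; DMSO served as baseline.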
# [12] = target: rat Adrenergic, Alpha 1, Non-selective Receptor (Adra1), Adra1a (gene 29412) (UniProt P43140); experiment: NVS_GPCR_rAdra1_NonSelective: NovaScreen (NVS) G Protein-Coupled Receptor Assay for rat Adrenergic, Alpha 1, Non-selective Receptor (Adra1) (AID 2283289)
# rat Adrenergic, Alpha 1, Non-selective Receptor (Adra1), Adra1a (gene 29412), sequence (P43140 whole entry, looked up): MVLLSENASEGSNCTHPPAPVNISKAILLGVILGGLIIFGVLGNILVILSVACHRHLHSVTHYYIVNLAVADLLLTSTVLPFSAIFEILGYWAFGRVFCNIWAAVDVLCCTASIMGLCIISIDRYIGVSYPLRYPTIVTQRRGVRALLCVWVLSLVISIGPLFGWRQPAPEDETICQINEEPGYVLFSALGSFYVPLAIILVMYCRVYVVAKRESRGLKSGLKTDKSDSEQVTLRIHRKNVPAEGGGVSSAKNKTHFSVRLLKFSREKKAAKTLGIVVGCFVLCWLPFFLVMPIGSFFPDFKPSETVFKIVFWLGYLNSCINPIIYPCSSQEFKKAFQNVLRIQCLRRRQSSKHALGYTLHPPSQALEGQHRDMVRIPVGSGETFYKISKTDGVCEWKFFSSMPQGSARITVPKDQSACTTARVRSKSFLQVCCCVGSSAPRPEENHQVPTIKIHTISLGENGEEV
# Summary of the method: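 Chemicals first screened in duplicate at 25 uM, then actives tested in concentration series up to 50 uM. Binding measured as displacement of radioligand from rat forebrain membrane receptors, 1 h, filtration with scintillation readout; DMSO baseline.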
# [13] = target: rat Adrenergic, Alpha 1A Receptor (Adra1A), Adra1a (gene 29412) (UniProt P43140); experiment: NVS_GPCR_rAdra1A: NovaScreen (NVS) G Protein-Coupled Receptor Assay for rat Adrenergic, Alpha 1A Receptor (Adra1A) (AID 2283296)
# rat Adrenergic, Alpha 1A Receptor (Adra1A), Adra1a (gene 29412), sequence (P43140 whole entry, looked up): as above
# Summary of the method: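 Filter radiodetection after 1 h competitive binding on CEC-pretreated rat cortical membranes. Duplicate single-point screening at 25 uM; active chemicals retested across concentration series.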
# [14] = test system: rat Adrenergic, Alpha 1B Receptor (Adra1B), gene 24173; experiment: NVS_GPCR_rAdra1B: NovaScreen (NVS) G Protein-Coupled Receptor Assay for rat Adrenergic, Alpha 1B Receptor (Adra1B) (AID 2283297)
# Summary of the method: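 Filter-binding radioligand competition on membranes from rat liver, read after 1 h by scintillation counting. Single-concentration duplicate screen at 25 uM, followed by concentration-response on actives, normalised to DMSO.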
# [15] = target: mouse Cholecystokinin, CCK1 Receptor (CCKA), Cckar (gene 12425) (UniProt O08786); experiment: NVS_GPCR_mCCKAPeripheral: NovaScreen (NVS) G Protein-Coupled Receptor Assay for mouse Cholecystokinin, CCK1 Receptor (CCKA) (AID 2283285)
# mouse Cholecystokinin, CCK1 Receptor (CCKA), Cckar (gene 12425), sequence (O08786 whole entry, looked up): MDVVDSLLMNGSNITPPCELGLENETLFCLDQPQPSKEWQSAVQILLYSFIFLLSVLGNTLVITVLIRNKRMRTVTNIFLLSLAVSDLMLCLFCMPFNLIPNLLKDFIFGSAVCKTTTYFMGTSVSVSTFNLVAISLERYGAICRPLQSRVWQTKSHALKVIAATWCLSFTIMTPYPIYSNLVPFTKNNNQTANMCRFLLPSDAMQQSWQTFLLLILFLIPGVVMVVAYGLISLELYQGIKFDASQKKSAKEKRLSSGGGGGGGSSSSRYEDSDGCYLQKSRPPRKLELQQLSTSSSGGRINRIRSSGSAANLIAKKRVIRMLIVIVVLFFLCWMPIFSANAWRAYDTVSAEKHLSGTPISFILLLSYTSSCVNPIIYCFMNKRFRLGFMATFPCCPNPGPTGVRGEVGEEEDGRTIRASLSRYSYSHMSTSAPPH
# Summary of the method: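 Chemicals were first screened in duplicate at 25 uM, with those meeting threshold (e.g., 30% inhibition) retested in singleton concentration series to 50 uM maximum. Binding of radioligand to mouse pancreatic membranes was read after 2 h by filtration and scintillation counting.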
# [16] = target: rat Adrenergic Receptor, Beta (Adrb), Non-selective Binding, Adrb1 (gene 24925) (UniProt P18090); experiment: NVS_GPCR_rAdrb_NonSelective: NovaScreen (NVS) G Protein-Coupled Receptor Assay for rat Adrenergic Receptor, Beta (Adrb), Non-selective Binding (AID 2283298)
# Summary of the method: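 Rat cortical membranes incubated 1 h with beta-adrenergic radioligand and test chemical; bound ligand measured by filtration and scintillation counting. Screen at 25 uM duplicate, then concentration series with 50 uM maximum; loss of signal versus DMSO.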
# [17] = target: mouse Cholecystokinin, CCK2 Receptor (CCKB), Cckbr (gene 12426) (UniProt P56481); experiment: NVS_GPCR_mCKKBCentral: NovaScreen (NVS) G Protein-Coupled Receptor Assay for mouse Cholecystokinin, CCK2 Receptor (CCKB) (AID 2283293)
# Summary of the method: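 Mouse forebrain membrane preparation incubated 2 h with chemical and radioligand; bound radioactivity counted after filtration. Single-concentration duplicate screen at 25 uM, then concentration series to 50 uM max for hits, DMSO as baseline.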
# [18] = target: rat Adrenergic Receptor, Alpha 2 (Adra2), Non-selective Binding, Adra2a (gene 25083) (UniProt P22909); experiment: NVS_GPCR_rAdra2_NonSelective: NovaScreen (NVS) G Protein-Coupled Receptor Assay for rat Adrenergic Receptor, Alpha 2 (Adra2), Non-selective Binding (AID 2283299)
# Summary of the method: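 Filter-based scintillation counting of radioligand binding to rat cortical membrane receptors, measured 1.25 hours post-dosing; loss of signal versus DMSO indicates displacement. Initial single-concentration duplicate at 25 uM, then concentration series.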
smiles,measurement,setting,value
CCCCCCCCn1sccc1=O,AC50,[1],14.1 µM (active)
same,AC50,[2],20.2 µM (active)
same,AC50,[3],10.6 µM (active)
same,AC50,[4],21.2 µM (active)
O=[N+]([O-])C(Br)(CO)CO,AC50,[1],5.41 µM (active)
same,outcome,[5],inactive
same,AC50,[6],32.8 µM (active)
same,outcome,[7],inactive
same,AC50,[4],40.5 µM (active)
C[N+](C)(C)CC1CO1 (stereo not drawn),outcome,[8],inactive
Oc1ccccc1Cl,outcome,[9],inactive
OCCCl,outcome,[7],inactive
CCCSC(=O)N(CCC)CCC,outcome,[10],inactive
Clc1ccc(C(c2ccc(Cl)cc2)C(Cl)Cl)cc1,outcome,[11],inactive
O=C(Oc1ccc(Br)cc1)N1CCN2CCC1CC2,outcome,[12],inactive
same,AC50,[2],14.8 µM (active)
same,AC50,[3],0.851 µM (active)
CC(C)(O)c1cnn2c(-c3ccc(F)c(-c4c(F)cccc4C#N)c3)cnc2n1,outcome,[11],inactive
same,outcome,[8],inactive
O=C(N[C@H](c1ccccc1)[C@@H]1CN2CCC1CC2)c1c(Cl)ccc(C(F)(F)F)c1Cl,AC50,[1],3.38 µM (active)
same,outcome,[6],inactive
same,AC50,[12],23.6 µM (active)
same,AC50,[7],37.5 µM (active)
same,AC50,[13],18.1 µM (active)
same,AC50,[14],14.9 µM (active)
O=[N+]([O-])c1ccc(Oc2ccc(Cl)cc2Cl)cc1,outcome,[15],inactive
same,AC50,[16],0.52 µM (active)
CC(C)(C)C(O)(CCc1ccc(Cl)cc1)Cn1cncn1 (stereo not drawn),outcome,[15],inactive
same,AC50,[9],16.7 µM (active)
CN(C)[C@@H]1C(=O)C(C(N)=O)=C(O)[C@@]2(O)C(=O)C3=C(O)c4c(O)cccc4[C@@](C)(O)[C@H]3C[C@@H]12,AC50,[15],25 µM (active)
CC(C)(C)OOC(=O)c1ccccc1,outcome,[3],inactive
N#CC(Br)(Br)C(N)=O,AC50,[1],41.2 µM (active)
C=CCc1ccc2c(c1)OCO2,outcome,[12],inactive
[Cl-].[Cl-].[Hg+2],AC50,[1],0.321 µM (active)
same,AC50,[15],18 µM (active)
same,AC50,[9],36.7 µM (active)
same,AC50,[12],2.86 µM (active)
same,AC50,[10],25 µM (active)
same,AC50,[17],38.6 µM (active)
same,AC50,[2],7.68 µM (active)
same,AC50,[13],12.1 µM (active)
same,AC50,[14],3.96 µM (active)
same,AC50,[16],35.7 µM (active)
same,AC50,[18],6.48 µM (active)
same,AC50,[8],18.4 µM (active)
same,AC50,[3],24.6 µM (active)
same,AC50,[4],14 µM (active)
CC(O)CCO (stereo not drawn),outcome,[5],inactive

# — PubChem BioAssay (EPA / NIEHS)
